High-throughput results from PubChem.
HepG2 tox-1: kills HepG2 cells in TGF-b inhibitor counter-screen; HepG2 CAGA-GFP viability, ATP luminescence, 18 h; Potency, µM (highest dose often 46.1 µM), for inactives: at the top dose activity change, negative = cytotoxicity, hits mostly cytotoxic; 410,000 tested, 0.76% active; AID 588856; also: potency is read from the fitted curve at half-maximal effect
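HepG2 CAGA-GFP cells (1000/well, DMEM with 1% FBS) received compound, then TGF-beta at 500 pg/mL final, and were incubated 18 hours at 37 degrees C. Viability was read by CellTiter-Glo luminescence. Media-only wells were set as complete cell-killing and DMSO as no toxicity.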
TGFb inhibitor: TGF-b pathway inhibition; HepG2 CAGA-GFP TGF-b/SMAD3 reporter, GFP fluorescence, 18 h; TGF-beta stimulated, 500 pg/mL final; Potency, µM (top dose mostly 46.1 µM), for the others: top-dose activity, negative = inhibition, actives largely listed as inhibitors; 410,000 tested, 1.2% active; AID 588855; also: potency is read from the fitted curve at half-maximal effect; % is scaled to controls: 0 for no effect and ±100 for the full control effect; nearly all actives have a fitted effect of over 65% in size
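HEPG2 CAGA-GFP, 1000 cells/well; 2 h settle, 37 C; cpd via pin tool; TGF-b 500 pg/mL final; 18 h, 37 C; GFP imaging ex488/em500-530; %Activity normalised to -TGF-b and +DMSO controls; CRC fit, curve class.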
IL-1B inflam inh: inhibitors of inflammasome signaling (IL-1 beta secretion) | THP-1 LPS/ATP IL-1B secretion, AlphaLISA, 16 h; hits give low values | 360,000 tested, 4.7% active | AID 743279 | activity change, % at 57.5 µM; in the data active = activity change below about -50%; inconclusive = mostly about -30% to -49%; also: % is scaled to controls: 0 for no effect and ±100 for the full control effect
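THP-1 cells pretreated 1 hr with compounds (up to 57.5 uM final), then stimulated with LPS (250 ng/mL final) plus ATP (1.25 mM final); secreted IL-1B measured by AlphaLISA after 16 hr, decreased signal indicating inhibition.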
HT1080 IDH1KD tx: toxicity to HT-1080 IDH1 knockdown cells (counter line) | HT-1080 IDH1 knockdown viability, ATP luminescence, 48 h | Potency, µM (top dose mostly 46.1 µM), inactives show top-dose activity, negative = toxicity, hits mostly cytotoxic | 360,000 tested, 2% active;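 also: potency is read from the fitted curve at half-maximal effect; 0% = DMSO wells and -100% = cell-free medium wells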
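Knockdown cells (IDH1KD HT-1080) received compounds 2 h after plating at 750 cells/well and were kept 48 h at 37 °C in 5% FBS RPMI. A CellTiter-Glo luminescence read gave % activity for curve fitting.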
HT1080NT lethal: kills 2HG-producing HT-1080-NT fibrosarcoma cells; 360,000 tested, 1.6% active; AID 686970; HT-1080-NT fibrosarcoma viability, CellTiter-Glo ATP luminescence, 48 h; Potency, µM (series often up to 46.1 µM), for the others: at the highest dose activity, negative = less viability, hits mostly cytotoxic;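 also: NT is the 2HG producing partner of a matched IDH1 knockdown line; potency is read from the fitted curve at half-maximal effect; 0% = DMSO-treated cells and -100% = media-only wells without cells; nearly all actives have a fitted effect of over 55% in size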
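Fibrosarcoma NT cells, 750 per well in 5% FBS RPMI, were exposed to compound for 48 hours. Viability: CellTiter-Glo luminescence.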
Giardia kill: kills Giardia lamblia. 340,000 tested, 0.15% active. activity change, % at 7.66 µM, hits read low. Giardia lamblia trophozoite viability; in the data active = activity change below about -80%; inconclusive = between about -30% and that limit;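 also: parasites exposed to compound for two days anaerobically before the ATP read; % is scaled to controls: 0 for no effect and ±100 for the full control effect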
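Compounds were tested on trophozoites seeded at 100 cells/well and held 48 hrs at 37 deg C anaerobically. An ATP-based luminescent kit measured the remaining live cells.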
TGFb CAGA inh: confirmation of TGF-b signaling inhibitors in HepG2 reporter cells; shares compounds with TGFb inhibitor; HepG2 CAGA-GFP TGF-b reporter, GFP fluorescence, 18 h; cells stimulated with TGF-beta, 500 pg/mL; Potency, µM (doses to about 46.1 µM), inactives show at the highest dose activity, negative = inhibition, actives largely listed as inhibitors; 1,600 tested, 63% active; also: potency is read from the fitted curve at half-maximal effect; % is scaled to controls: 0 for no effect and ±100 for the full control effect; nearly all actives have a fitted effect of over 65% in size
HepG2 tox-2: toxic to HepG2 cells in TGF-b counterscreen | shares compounds with TGFb inhibitor | HepG2 CAGA-GFP viability, ATP luminescence, 18 h; cells stimulated with TGF-beta, 500 pg/mL | Potency, µM (titrated, usually from 46.1 µM), without a hit: at the highest dose activity, negative = cytotoxicity, usual class: inhibitors | 1,600 tested, 27% active | AID 720535; also: potency is read from the fitted curve at half-maximal effect; % is scaled to controls: 0 for no effect and ±100 for the full control effect; nearly all actives have a fitted effect of over 70% in size
TGFb CCL64 inh: TGF-b inhibition, CCL64 orthogonal assay | Potency, µM (titrated, usually from 46.1 µM), inactives show top-dose activity, negative = inhibition, hits mostly inhibitors | CCL64 CAGA-GFP reporter, TGF-b stimulated, GFP fluorescence, 18 h | 1,600 tested, 41% active | AID 720536 | shares compounds with TGFb inhibitor; also: potency is read from the fitted curve at half-maximal effect; nearly all actives have a fitted effect of over 65% in size
COP TGFb inh: TGF-b inhibition validated with COP promoter; shares compounds with TGFb inhibitor; HepG2 COP-GFP TGF-b reporter, GFP fluorescence, 18 h; cells stimulated by added recombinant TGF-beta; Potency, µM (top dose mostly 46.1 µM), inactives show top-dose activity, negative = inhibition, usual class: inhibitors; 1,600 tested, 3% active; also: potency is read from the fitted curve at half-maximal effect; nearly all actives have a fitted effect of over 70% in size
* = called active by the depositor; ? = inconclusive; . = no result shown. Shown are actives, neighbours in structure and some others; about 6.5% of the full set was active somewhere. Unless noted, calls follow the shape of the dose curve; as a rule, active = well fitted curve in the direction sought with a large enough effect; inconclusive = small, poorly fitted or top-dose-only effect, or another doubt; inactive = no such curve, though single readings can be large; an effect the other way counts as inactive or inconclusive.

SMILES | HepG2 tox-1 | TGFb inhibitor | IL-1B inflam inh | HT1080 IDH1KD tx | HT1080NT lethal | Giardia kill | TGFb CAGA inh | HepG2 tox-2 | TGFb CCL64 inh | COP TGFb inh
Clc1ccc2nc(-c3ccco3)c(Cc3ccccc3)n2c1 | -19% | 11µM* | -6 | ? | ? | . | 15µM* | ? | ? | 19%
CN(C)S(=O)(=O)c1cc(NC(=O)CSc2nn(-c3ccc(Cl)cc3)c(=S)s2)ccc1Cl | 4% | 11µM* | -28 | ? | ? | -14 | 3.7µM* | ? | ? | 45%
CC(C)C[C@H]1CNC(=S)N1CC1CCCN1C[C@H](CC(C)C)N1C[C@H](CC(C)C)N(CCc2ccccc2)C1=S (stereo partly specified) | -39% | ? | 16 | -4% | -2% | 0 | . | . | . | .
Cc1ccc(-c2nc(C#N)c(N3CCC(C)CC3)o2)cc1 | -15% | -10% | -18 | 3% | 10% | 26 | . | . | . | .
CCC(CO)Nc1ccn2nc(-c3ccccc3)cc2n1 (stereo unspecified) | -5% | -9% | 24 | 20% | 13% | . | . | . | . | .
COc1cc2c(cc1OC)C(C)N(C(=O)c1cc3c(C)cc(C)cc3[nH]1)CC2 (stereo unspecified) | -29% | 11µM* | -81* | 6.5µM* | ? | 3 | 16µM* | 15µM* | ? | 51%
O=C(c1cc(-n2cnnc2)ccc1Cl)N1CCN(c2nc(-c3ccccc3)cs2)CC1 | -5% | 11µM* | -90* | ? | ? | 33 | 8.2µM* | -30% | ? | 12%
COc1ccc(-c2nc3ccc(Br)cn3c2Cc2cccc(Cl)c2)cc1OC | 4% | 13µM* | ? | ? | ? | . | 18µM* | ? | ? | 22%
CCOC(=O)N1CCN(Cc2ccc(O)c3ncccc23)CC1 | -48% | 7.1µM* | -9 | 6.5µM* | 21µM* | -2 | ? | ? | 5.8µM* | 0%
COc1ccc(Cc2c(-c3cccc(Br)c3)nc3ccc(Br)cn23)c(C)c1 | -26% | ? | 11 | 0% | -11% | . | ? | ? | ? | -3%
O=C(NC(=S)N1CCCCC1CO)C12CC3CC(CC(C3)C1)C2 (stereo unspecified) | -2% | 11% | -4 | -1% | 12% | 1 | . | . | . | .
Cc1ccnc(Nc2nc(-c3ccccc3)cs2)c1 | -71% | 10µM* | -6 | ? | -19% | ? | -26% | -4% | 0% | 6%
O=C(Oc1csc(=S)n1C(=O)c1ccccc1)c1ccccc1 | -14% | -1% | 0 | 2% | 2% | -2 | . | . | . | .
COc1cc(OC)cc(C(=O)N[C@H](C(=O)Nc2nc(-c3ccc(OC)c(OC)c3)cs2)C(C)C)c1 | -16% | 13µM* | -29 | -1% | ? | 9 | 15µM* | -7% | -18% | 23%
Cc1cc2ccccn2c1C(=O)c1cccc([N+](=O)[O-])c1 | 2% | -3% | 0 | ? | -16% | 5 | . | . | . | .
Cc1c(N=Cc2cccnc2)c(=O)n(-c2ccccc2)n1C | -2% | -5% | 20 | 15% | 15% | -23 | . | . | . | .
Cc1cc2c(cc1S(=O)(=O)N(C)c1ccccc1)NC(=O)CO2 | -16% | -4% | 0 | -15% | -2% | -15 | . | . | . | .
O=[N+]([O-])c1c(Nc2cccc(O)c2)cc(Cl)c2nonc12 | 3.5µM* | 3.5µM* | -96* | 8.2µM* | 5.2µM* | -5 | 2.9µM* | 3.3µM* | 2.9µM* | 4.6µM*
O=[N+]([O-])c1ccccc1-c1nc(-c2ccc(Br)o2)no1 | -4% | 10% | -2 | -1% | -8% | 3 | . | . | . | .
COC(=O)C1=C(C)N(Cc2ccccc2)C(=NCCCCO)N[C@H]1c1cccc(C(F)(F)F)c1 | -57% | ? | ? | -1% | -18% | -2 | . | . | . | .
CC(C)C[C@H]1CN([C@@H](CC(C)C)CN2CCCC2CN2C(=S)NC[C@@H]2Cc2ccc(O)cc2)C(=S)N1CC1CCCCC1 (stereo partly specified) | -28% | ? | -2 | 3% | 2% | 26 | . | . | . | .
O=C(Nc1cc(Sc2ccccn2)cc([N+](=O)[O-])c1)c1ccc(Cl)cc1 | -24% | 14µM* | -66* | ? | ? | -12 | 12µM* | -19% | 10µM* | 11%
CCCCCCN1C[C@H](n2cc(-c3ccc(F)cc3)nn2)[C@@H](O)C[C@@H]1c1ccc(Cl)cc1 | 11µM* | 7.1µM* | -104* | ? | ? | . | 21µM* | ? | 18µM* | ?
Cc1ccc(C)c(N2CCN(C(=O)CCNC(=O)Cn3ccc4ccccc4c3=O)CC2)c1 | -27% | -12% | -1 | 0% | 7% | 7 | . | . | . | .
CC1(C(=O)NCC2CCCCC2)CCN1C(=O)Cc1ccc(-c2ccccc2)cc1 (stereo unspecified) | -53% | ? | -18 | ? | ? | . | -8% | -29% | ? | 15%
Cc1ccc(NC(=O)c2ccccc2NS(=O)(=O)c2ccc(Cl)s2)cc1S(=O)(=O)N1CCOCC1 | -51% | ? | ? | ? | ? | -7 | 13µM* | ? | 8.2µM* | 61%
Cc1cccc(NC(=O)Nc2ccc(C#N)cc2)n1 | -34% | 2.5µM* | -85* | -3% | -7% | -24 | 6.5µM* | 8.2µM* | 4.1µM* | 27%
O=C(NCCC(=O)N1CCCC1)c1ccccc1Cl | -33% | -4% | -4 | 15% | ? | 5 | . | . | . | .
CNc1c2cccc(C)c2nc2c(C(=O)NCCN(C)C)cccc12 | -7% | 1.1µM* | -117* | 7.3µM* | ? | 6 | 0.58µM* | 0.52µM* | 1.3µM* | 69%
NS(=O)(=O)c1ccc(SCc2ccccc2)nc1 | 8% | 32% | ? | -3% | 0% | 0 | . | . | . | .
